# Measured values: PubChem BioAssay (NCI)
# About 83,000 compounds went through this panel and 20% of them were active in at least one assay; those are over-represented in the sample as a whole.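 Compound tested at a single concentration for 48 hours in 96-well plates; a percent growth value below 10 was scored as active.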 Values without a mark were called inactive. Active and inactive are the calls of the source.
# How the values were obtained:
# Test in all cases: NCI-60 one-dose screen, 48 h (100 = growth as untreated, 0 = no growth, -100 = all killed)
# Conditions in all cases: 10 µM
# NCI-H23 lung = system: NCI-H23 lung
# NCI-H226 lung = system: NCI-H226 lung
# NCI-H322M lung = system: NCI-H322M lung
# HOP-62 NSCLC = system: HOP-62 NSCLC
# NCI-H460 lung = system: NCI-H460 lung
# NCI-H522 lung = system: NCI-H522 lung
# A549/ATCC NSCLC = system: A549/ATCC NSCLC
# 786-0 renal = system: 786-0 renal
# COLO 205 colon = system: COLO 205 colon
SMILES,growth (NCI-H23 lung),growth (NCI-H226 lung),growth (NCI-H322M lung),growth (HOP-62 NSCLC),growth (NCI-H460 lung),growth (NCI-H522 lung),growth (A549/ATCC NSCLC),growth (786-0 renal),growth (COLO 205 colon)
COC(=O)c1cccnc1,95.6%,98%,106%,99.4%,105%,78.2%,91.9%,87.1%,95.3%
C/C(O)=C(\C=N\C(N)=S)C(=O)Nc1ccccc1,94.5%,87.1%,104%,90.9%,99.9%,83.7%,100%,105%,104%
N#Cc1ccc(NC(=O)Nc2cccc(C#N)c2)cc1,86.3%,116%,116%,112%,78.8%,51.9%,69.1%,97.5%,160%
NCCC(=O)c1ccc(Cl)cc1,99.8%,112%,102%,91%,107%,100%,111%,105%,106%
Cc1ccc(C(O)C2CC2)cc1 (stereo not drawn),103%,91.9%,97.1%,106%,103%,107%,95.9%,103%,110%
CCCCC(O)c1ccccc1 (stereo not drawn),96.5%,97.2%,101%,110%,105%,108%,100%,104%,105%
NCC(=O)CCC(=O)O,93.8%,99.2%,107%,99.1%,115%,107%,99.1%,103%,116%
Cc1cc(C)cc(NCCC#N)c1,108%,112%,118%,115%,107%,106%,151%,111%,131%
CC1=NN(c2ccccc2)C(=O)/C1=C\N1CC(=O)NC1=S,98.1%,98.4%,108%,99.5%,98.6%,81.7%,100%,104%,106%
CCC/C=C(/C(C)=O)C(=O)OCC,107%,95.7%,110%,108%,114%,111%,90.8%,113%,113%
N#CC1(Nc2ccc3c4c(cccc24)CC3)CCCCC1,93.5%,81.8%,85.1%,92.9%,105%,63.3%,95%,106%,94.7%
S=c1sc2ccccc2n1CN1CCCCC1,95.9%,92.9%,99.1%,89.7%,102%,82.3%,99.2%,105%,103%
Cc1cccc([N+](=O)[O-])c1Cl,96.4%,98.2%,105%,103%,108%,116%,104%,102%,109%
C#CCSc1nnnn1-c1ccc(Br)c(C)c1,89.7%,74.6%,107%,102%,97%,71.1%,92.8%,89.1%,135%
CC1=C(/C=C/C(C)=C/C=C/C(C)=C/CO)C(C)(C)CCC1,102%,104%,105%,104%,117%,105%,102%,103%,110%
CC(=O)Nc1cccc(NC(C)=O)n1,128%,103%,104%,101%,104%,100%,108%,101%,123%
COc1ccccc1NC(=O)c1cc2cc(Br)ccc2cc1O,4.53% (active),8.51% (active),22.6%,6.34% (active),2.06% (active),-24.5% (active),3.54% (active),14.1%,50.8%
O=C(O)CCC(=O)OC(C1CO1)C(OC(=O)CCC(=O)O)C1CO1 (stereo not drawn),102%,96.5%,112%,102%,103%,91%,97.4%,103%,99.9%
COc1cc2nc3cc([N+](=O)[O-])ccc3c(Cl)c2cc1OC,98.6%,56.3%,103%,111%,109%,70.7%,95.7%,104%,112%
CC(=O)c1c[nH]c2ccccc12,106%,97.5%,101%,95.8%,113%,92.9%,103%,103%,119%
Cc1c(O)cccc1O,106%,93.4%,90.3%,92%,114%,73.1%,122%,102%,116%
O=C(N/N=C/c1ccccc1O)Nc1nn[nH]n1,106%,96.4%,97%,111%,102%,95.4%,108%,108%,109%
O=[N+]([O-])c1ccc(O)c(S(=O)(=O)O)c1,103%,102%,126%,101%,109%,104%,106%,104%,122%

SMILES,growth (NCI-H23 lung),growth (NCI-H226 lung),growth (NCI-H322M lung),growth (HOP-62 NSCLC),growth (NCI-H460 lung),growth (NCI-H522 lung),growth (A549/ATCC NSCLC),growth (786-0 renal),growth (COLO 205 colon)
C[C@@H](c1ccccc1)[C@@H](C(=O)O)c1ccccc1,100%,98.8%,97.5%,99.7%,104%,99.9%,101%,99.5%,107%
CCOC(=O)c1coc(C(=O)OCC)c1C(=O)OCC,100%,111%,120%,119%,111%,128%,108%,108%,128%
CNS(=O)(=O)c1ccc(Cl)c(Cl)c1,110%,86.4%,103%,82.3%,109%,97.8%,104%,85.9%,114%
Cc1cc(O)ccc1O,104%,96.1%,98.5%,89.8%,106%,82.9%,108%,75.3%,120%
O=C(O)c1cccc([N+](=O)[O-])c1O,98.9%,104%,97.3%,96%,104%,101%,111%,102%,105%
COC(=O)c1cccc(Br)c1,102%,106%,97.5%,92%,109%,102%,116%,110%,121%
C=CC(O)CCC (stereo not drawn),106%,115%,103%,110%,104%,99.6%,91.5%,105%,119%
Cc1cc2nc(CO)[nH]c2cc1C,105%,108%,113%,99.4%,114%,96.9%,90.9%,107%,103%
CC1(O)CCCCC1O (stereo not drawn),103%,104%,104%,95.9%,109%,91.8%,,102%,108%
N#CCCN(CCCN1CCOCC1)CN1C(=O)c2ccccc2C1=O,102%,97.9%,90.8%,105%,111%,,105%,111%,109%
NC(CSC(c1ccccc1)(c1ccccc1)c1ccccc1)C(=O)O (stereo not drawn),61.3%,87.6%,43.9%,44.5%,13.6%,,25.7%,49.4%,23.2%
COc1cc(/C=N\Nc2ccccc2)ccc1OC(=O)c1ccccc1,79.5%,74.9%,59.8%,77.8%,44.2%,20.6%,68.6%,78.4%,84.8%
OCc1cccc2ccccc12,101%,112%,121%,104%,112%,,108%,109%,114%
O=[N+]([O-])c1ccccc1S(=O)c1ccccc1[N+](=O)[O-],95.9%,111%,95.5%,108%,105%,,101%,111%,106%
CCCCN(CCCC)CCCO,104%,104%,136%,106%,109%,,106%,109%,105%
C1CNC(C2=NCCN2)=N1,106%,103%,90.9%,99.4%,101%,101%,,103%,114%
CC1(C)/C(=C\CO)C2CCC1C2 (stereo not drawn),103%,98.1%,103%,96.8%,115%,88.8%,,101%,111%
O=C1OC[C@H]2[C@H](c3ccc(O)c(O)c3)c3cc(O)c(O)cc3C[C@H]12,13.4%,116%,130%,130%,122%,19.4%,,110%,108%
COC(=O)c1ccc(NC(=O)CCl)cc1,85.3%,118%,95.7%,88.5%,47.5%,,79.2%,93.5%,103%
CCN=c1cc2sc3cc(NCC)c(C)cc3nc-2cc1C,5.46% (active),64.2%,27.3%,29.4%,1.61% (active),,-40.3% (active),46.3%,-25.8% (active)
CN(C)c1ccc(CNC(C(=O)c2ccccc2)c2ccccc2)cc1 (stereo not drawn),98.5%,101%,92.8%,75.5%,110%,85.4%,,109%,113%
CCC(=O)Oc1ccc(OC)cc1,108%,105%,95.5%,98%,104%,,105%,105%,110%
COCCCNC(=O)c1nnn2c1nc(N)c1cc(Cl)ccc12,98.4%,94.1%,88.9%,80.4%,102%,,106%,96.6%,77.7%

SMILES,growth (NCI-H23 lung),growth (NCI-H226 lung),growth (NCI-H322M lung),growth (HOP-62 NSCLC),growth (NCI-H460 lung),growth (NCI-H522 lung),growth (A549/ATCC NSCLC),growth (786-0 renal),growth (COLO 205 colon)
CCOC(=O)CCCS(C)(=O)=O,98.6%,109%,120%,102%,110%,,109%,110%,110%
C[N+](C)(C)C(=O)c1ccccc1,99.5%,102%,118%,101%,119%,,101%,109%,109%
CC(C)(C)n1nc(C2CC2)c(Br)c1NC(=O)c1ccccc1F,117%,102%,98.3%,92.5%,102%,,93%,99.6%,104%
COC(=O)Nc1nc2ccc(C(=O)c3ccc(F)cc3)cc2[nH]1,31.8%,145%,40.5%,33.1%,6% (active),-52.1% (active),,26.4%,-37.7% (active)
O=C1c2ccccc2C(=O)c2c1ccc(C(=O)O)c2[N+](=O)[O-],101%,107%,105%,97.2%,109%,,103%,106%,108%
NC(=S)CN1CCOCC1,106%,114%,91.6%,118%,105%,97.9%,110%,,118%
Cc1ccncc1C(N)=O,119%,95.4%,104%,98.6%,101%,,108%,106%,124%
COc1cc(C(N)=O)cc(OC)c1OC,101%,102%,106%,99.6%,111%,102%,,108%,101%
C#Cc1cccc(NC(=O)c2ccc(Cl)cc2Cl)c1,102%,104%,98.3%,108%,105%,,48.7%,99.9%,128%
C=CC(=O)OCCCCCCCC,105%,98.9%,117%,98.4%,102%,,99.8%,104%,107%
Cc1cc(C(O)(c2ccc(Nc3ccccc3)cc2)c2ccc(Nc3ccc(S(=O)(=O)O)cc3)cc2)ccc1N (stereo not drawn),8.07% (active),28.9%,25%,53.5%,-39.3% (active),-45.8% (active),,-1.27% (active),-71% (active)
CC(CC(=O)c1ccccc1)c1ccccc1 (stereo not drawn),106%,98.4%,90.6%,119%,104%,84.1%,,96.8%,123%
CCOC(=O)C/C(C)=N\O,100%,98.4%,97.9%,90.2%,106%,,95.6%,96.1%,104%
Cc1cc(N2CCC(N3CCCC3)CC2)nc(/N=C(\N)Nc2ccc(Cl)c(Cl)c2)n1,56.8%,84.6%,-30.6% (active),-8.02% (active),-67.8% (active),-66.4% (active),-22.1% (active),-54.3% (active),-82.3% (active)
Cc1c(O)cnc2nn(-c3ccccc3)c(=N)n12,102%,100%,114%,98.3%,103%,,96.1%,102%,123%
O=C1C=C(O)C(=O)C=C1O,94.8%,114%,112%,97.9%,107%,,112%,107%,94.1%
COc1cc2cc(c1Cl)N(C)C(=O)C[C@H](OC(=O)[C@H](C)N(C)C(C)=O)[C@]1(C)O[C@H]1[C@H](C)[C@@H]1C[C@@](O)(NC(=O)O1)[C@H](OC)C=C/C=C(\C)C2,31.1%,3.37% (active),31.5%,14%,2.87% (active),-60.8% (active),38.3%,10.6%,-51.3% (active)
COc1ccc(/C(C#N)=C2C=C/C(=N/O)c3ccccc3\2)cc1,27.7%,36%,48.5%,35.3%,3.48% (active),,11.8%,16.8%,-73% (active)
CCN(CC)CCNc1ccc(CO)c2sc3ccccc3c(=O)c12,44.9%,35.9%,50.9%,43.3%,14.5%,-17.8% (active),24.2%,49.6%,11.9%
S=c1[nH]ccn1-c1ccccc1Cl,112%,113%,133%,112%,117%,-30.9% (active),53.8%,109%,117%
CCC/C=C(\C)C(C)(C#N)C(=O)OCC (stereo not drawn),116%,101%,111%,99.1%,108%,,95.7%,110%,110%
O=[N+]([O-])c1ccc(Cl)c(S(=O)(=O)O)c1,103%,109%,136%,103%,108%,,102%,110%,118%
CN(C)/N=C/c1ccccc1O,113%,98.6%,89.7%,109%,100%,,104%,92.8%,112%
